MCF10A rereplic = induces DNA re-replication in MCF 10a normal breast cells. MCF 10A DNA re-replication, Hoechst nuclear intensity, 48 h. Potency, µM (titrated, usually from 46.1 µM), for the others: top-dose activity, positive = re-replication, most hits filed as activators. 350,000 tested, 2.9% active. AID 624296; note: % of control where 0% means no effect; nearly all actives have a fitted effect of over 50% in size
SW480 rerep = inducers of DNA re-replication in SW480 colon cancer cells | 340,000 tested, 1.8% active | Potency, µM (top dose mostly 46.1 µM), for the others: at the highest dose re-replication activation, usual class: activators | SW480 DNA re-replication, Hoechst DNA content imaging, 48 h; note: % of control where 0% means no effect; nearly all actives have a fitted effect of over 55% in size
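Quantitative HTS format with DMSO vehicle controls; 48 hr drug incubation at 37 C, then 40 min Hoechst staining and scanning imager measurement at 405 nm excitation.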
KB-3-1 cytotox = kills parental KB-3-1 adenocarcinoma cells | KB-3-1 viability, CellTiter-Glo ATP luminescence, 72 h | Potency, µM (titrated, usually from 46.1 µM), most hits filed as cytotoxic | 400,000 tested, 1.4% active; note: % is set by controls: 0 for no effect and ±100 for the full control effect; nearly all actives have a fitted effect of over 60% in size
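Cytotoxicity in the drug-sensitive parental line KB-3-1 was scored as loss of CellTiter-Glo luminescence following 72 h incubation with compound. Values come from curve fitting of normalized concentration-response data.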
12-LOX inh = inhibitors of human 12S-lipoxygenase ALOX12; P18054; purified 12hLO, xylenol orange hydroperoxide absorbance; Potency, µM (highest dose often 108 µM), for the others: top-dose activity change, negative = inhibition, most hits filed as inhibitors; 580,000 tested, 1.1% active; AID 1671190; note: % is set by controls: 0 for no effect and ±100 for the full control effect
Target sequence (P18054 whole entry, looked up): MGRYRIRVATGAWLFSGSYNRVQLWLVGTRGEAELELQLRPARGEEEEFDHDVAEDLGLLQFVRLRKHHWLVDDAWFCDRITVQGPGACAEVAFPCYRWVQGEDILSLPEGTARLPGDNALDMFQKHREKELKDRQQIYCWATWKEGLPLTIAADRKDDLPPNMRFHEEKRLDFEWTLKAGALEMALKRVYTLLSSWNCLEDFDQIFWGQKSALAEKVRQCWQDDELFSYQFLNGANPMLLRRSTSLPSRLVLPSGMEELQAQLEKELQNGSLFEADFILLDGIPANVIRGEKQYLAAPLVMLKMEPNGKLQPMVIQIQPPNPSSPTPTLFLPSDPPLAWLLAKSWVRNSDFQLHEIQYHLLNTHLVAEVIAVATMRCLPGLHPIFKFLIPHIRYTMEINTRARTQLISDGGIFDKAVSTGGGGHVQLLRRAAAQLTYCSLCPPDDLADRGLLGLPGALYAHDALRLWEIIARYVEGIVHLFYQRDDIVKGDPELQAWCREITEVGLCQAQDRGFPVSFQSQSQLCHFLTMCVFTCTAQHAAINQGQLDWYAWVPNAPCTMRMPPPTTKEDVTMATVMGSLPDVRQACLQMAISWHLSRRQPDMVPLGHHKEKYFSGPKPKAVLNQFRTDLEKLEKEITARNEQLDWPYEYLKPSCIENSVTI
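Purified human 12hLO at 150 nM in 25 mM Hepes, 0.01% Triton X-100, pH 7.0, preincubated 15 min at room temperature with compound. Reaction started with 40 uM arachidonic acid, 30 min at room temperature. Hydroperoxide measured by Fe-xylenol orange, 573/405 nm absorbance ratio.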
KB-V1 MDR tox = kills drug-selected multidrug resistant KB-V1 cells; KB-V1 MDR cells viability, CellTiter-Glo, 72 h; Potency, µM (series often up to 46.1 µM), most hits filed as cytotoxic; 400,000 tested, 3.4% active; note: % is set by controls: 0 for no effect and ±100 for the full control effect; nearly all actives have a fitted effect of over 60% in size
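Potencies derive from concentration-effect curves fitted to normalized luminescence (CellTiter-Glo) of KB-V1 cells treated for 72 h at 37 degrees C in phenol-red-free DMEM containing 10% FBS.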
PINK1 modulator = changes PINK1 expression. 410,000 tested, 0.2% active. PINK1 immunofluorescence, high-content cytometry, 24 h. AID 624263. Potency, µM (top dose mostly 76.6 µM), inactives show top-dose activation (PINK1 increase), most hits filed as activators; active = well fitted activation curve with a large enough effect; inconclusive = small, poorly fitted or top-dose-only effect; cell line not stated here; note: % of control where 0% means no effect; nearly all actives have a fitted effect of over 65% in size
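Stable cell line, 250 cells/well, 12 h attachment; compounds pinned at 5 concentrations, 24 h; CCCP control. Fixed with nuclear dye, primary antibodies 12 h at 10 degrees C, secondary plus cell stain; laser-scanning cytometer read.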
An asterisk follows results filed as active; i = inactive; ? = inconclusive; nt = no result given; [ ] = dose if it differs, or a comment. An excerpt weighted towards active compounds, which were near 5.8% of everything screened. Unless noted, calls come from the whole dose curve; as a rule, active = well fitted curve in the direction sought with a large enough effect; inconclusive = small, poorly fitted or top-dose-only effect, or another doubt; inactive = no such curve, though single readings can be large; an effect the other way counts as inactive or inconclusive. Potency is the fitted concentration of half-maximal effect.

SMILES	MCF10A rereplic	SW480 rerep	KB-3-1 cytotox	12-LOX inh	KB-V1 MDR tox	PINK1 modulator
Cc1ccc(C)c(NS(=O)(=O)c2ccc3c(c2)NC(=O)CCS3)c1	0%	3%	i	0%	i	-1%
COc1ccc(S(=O)(=O)N(CC(=O)NC(C(C)C)C(C)C)c2ccc(F)cc2)cc1OC	nt	nt	nt	-1%	nt	nt
COc1ccccc1-c1nc(S(=O)(=O)c2ccc3c(c2)OCCO3)c(N2CCCC2)o1	nt	nt	nt	-4%	nt	nt
O=C(O)/C=C1\NC(=O)c2ccccc21	-2%	1%	i	?	i	-2%
Cc1cccc(N(C(=O)c2nsc(Cl)c2Cl)C(C(=O)NC2CCCC2)c2ccc(O)cc2)c1C (centres undefined)	17%	?	?	-6%	21µM*	45µM*
COc1ccc(/C=C2\SC(=O)NC2=S)cc1OC	?	-16%	?	40µM*	i	-3%
CCCCn1nc(C(=O)Nc2cccc(C#N)c2)c2ccccc2c1=O	nt	nt	nt	10%	nt	nt
Cn1nc(C(=O)OCCOc2ccccc2)c2ccccc2c1=O	nt	nt	nt	6%	nt	nt
Cc1c(Cl)c([N+](=O)[O-])nn1CCCC(=O)Nc1cccc(Cl)c1Cl	2%	-7%	i	8%	16µM*	-1%
CCOc1ccc(NC(=O)CCC(=O)NNC(=O)Nc2cccc(Cl)c2)cc1	0.18µM*	?	i	0%	?	5%
CS(=O)(=O)Nc1ccc(-c2ccc(/C=C3\SC(N)=NC3=O)o2)cc1	23µM*	14%	i	-23%	i	28%
Cc1cc(C)cc(Nc2cnn(C34CC5CC(CC(CC(=O)O)(C5)C3)C4)c(=O)c2Cl)c1	23µM*	?	i	0%	i	1%[38.3 µM]
O=C1OCCN1C(=O)[C@H]1[C@H](c2ccc(F)cc2)C(c2cccc(Cl)c2)=NN1c1ccccc1	0.58µM*	18µM*	i	-10%	i	-1%
C[C@H](CO)N1C[C@H](C)[C@@H](CN(C)Cc2ccc(-c3ccccc3)cc2)Oc2c(NC(=O)Cc3ccccc3)cccc2C1=O	?	?	i	nt	?	0%
CC(=O)N1CCN(C(=O)c2ccc3nc(C)c(C)nc3c2)CC1	nt	nt	nt	-20%	nt	nt
O=[n+]1cc(-c2ccccc2)n([O-])c2ccccc21	nt	nt	nt	-19%	nt	nt
N#Cc1nc(-c2ccco2)oc1N1CCN(CC(=O)Nc2ccccc2-c2ccccc2)CC1	nt	nt	nt	-4%	nt	nt
COc1ccc(Cc2nnc(NC(=O)Cc3cccs3)s2)cc1OC	0%	-2%	i	?	i	1%
CN(C)NC(=S)Nc1ccc([N+](=O)[O-])cc1	nt	nt	nt	-7%	nt	nt
Cc1ccc(NC(=O)c2ccc([N+](=O)[O-])o2)c(C)c1	?	?	?	-5%	?	-1%
CC1CCN(C(=S)NCCc2ccccc2)CC1	-3%	4%	i	4%	23µM*	-1%[38.3 µM]
Cn1cccc1-c1nc2ccccc2n1Cc1ccccc1	11µM*	6%	i	4%	?	-1%
CC(=O)Nc1cccc(-c2ccnc3c2CC(C(=O)NCc2cccnc2)O3)c1 (centres undefined)	nt	nt	?	12%	i	6%
CCCc1sc(N/N=C/c2ccccn2)nc1-c1ccc(F)cc1	0%	-6%	?	nt	10µM*	13µM*
CC1(C)CC2CC(C)(CN2S(=O)(=O)c2ccc(C(=O)Nc3ccc(Cl)c(S(=O)(=O)N4CCOCC4)c3)cc2)C1 (centres undefined)	-1%	15%	2.9µM*	21%	2.9µM*	0%
SMILES	MCF10A rereplic	SW480 rerep	KB-3-1 cytotox	12-LOX inh	KB-V1 MDR tox	PINK1 modulator
c1ccc(Cn2nnc3c(N4CCCCCC4)ncnc32)cc1	?	8%	?	-13%	i	0%
CCOC(=O)NC(CNC(=O)c1cc(C)ccc1C)CC(C)C (centres undefined)	nt	nt	nt	-3%	nt	nt
CC(C)N(C(=O)CSc1nnc(Cn2nnc3ccccc32)n1C)C(C)C	-1%	1%	i	-10%	i	-1%
Cc1cc(=S)n2ccccc2n1	nt	nt	nt	20%	nt	nt
O=C(Cc1cccs1)N1CCN(c2ncnc3c2nnn3-c2ccc(F)cc2)CC1	nt	nt	nt	-6%	nt	nt
N#Cc1cccc(NC(=O)CCSc2ccc(Cl)cc2)c1	nt	nt	nt	22%	nt	nt
S=c1[nH]nc(-c2ccccn2)n1/N=C/c1cccc2ccccc12	0%	-5%	i	5.6µM*	i	1%
Cc1[nH]c2ccccc2c1C(=O)C(C)OC(=O)c1ccccc1F (centres undefined)	nt	nt	nt	-3%	nt	nt
CCN(CC)c1ccc(NC(=O)c2ccc(=O)[nH]c2)cc1S(=O)(=O)Nc1ccccc1OC	?	?	10µM*	?	i	6%
Cc1csc(NC(=O)CSc2[nH]c(=O)ncc2C)n1	0%	-3%	i	1%	?	0%
Cc1nc(Nc2nc3ccccc3o2)nc(C)c1C(=O)Nc1cccc(C(F)(F)F)c1	nt	nt	nt	132%	nt	nt
NC(=O)C1(NC(=O)c2ccc(I)cc2)CCCCC1	nt	nt	nt	1%	nt	nt
O=[N+]([O-])c1cc(Cl)cc2c1nc(NCCO)c1ccccc12	18%	?	18µM*	5%	?	-1%
CN1C(=O)c2ccccc2C1=O	nt	nt	nt	-9%[57.4 µM]	nt	nt
Cc1c(C(=O)Nc2nccs2)sc2nc(-c3cccs3)cc(C(F)(F)F)c12	?	?	9.2µM*	-13%	?	?
CNC(=S)N(CCc1c(C)[nH]c2ccc(C)cc12)Cc1cccs1	3.7µM*	30%	i	?	?	0%
COCC(=O)N(C1CCOCC1)C1CCN(S(=O)(=O)c2ccccc2F)CC1	nt	nt	nt	13%	nt	nt
O=C(NC1CC1)c1cccc(NC(=O)c2cnn(-c3ccccc3)n2)c1	3%	-7%	i	25%	15µM*	2%
O=c1c(-c2nc3ccccc3s2)cccn1Cc1ccc(Cl)c(Cl)c1	?	1.2µM*	i	0%	i	8%

Bioassay records as filed in PubChem.
